Assay outcomes as filed in PubChem BioAssay.
EWS-Fli block: EWS/Fli-driven NR0B1 reporter inhibitors, primary screen, A673 cells, NR0B1 luciferase, luminescence, MLPCN library; viability-normalised; inhibition, % at 12.6 µM; 0.67% of 350,000 active;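 active means mean inhibition of at least 50% after viability correction, with every replicate also passing that limit; inconclusive means mean reaches 50% but only one of two replicates passes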;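 further: firefly luciferase signal divided by Alamar Blue viability fluorescence both relative to DMSO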
Shn3 3UTR inh: reduction of Shn3 3'UTR firefly luciferase signal, primary screen, Schnurri-3 inhibitor project, cell-based, Clone20 osteoblasts, set 2. Clone20 osteoblast Shn3 3'UTR firefly luciferase, 24 h. inhibition, % at 12.5 µM. 0.52% of 360,000 active. AID 588674, 2011;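 active means mean inhibition of at least 75% with every replicate also reaching 75%; inconclusive means mean inhibition at least 75% but some replicate below; inactive means mean inhibition below 75%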;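 further: 0% = median of neutral control wells and 100% = pilot-screen positive control compound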
LGR2 inh: inhibitors of bursicon-induced LGR2 CRE-luciferase signal, primary screen, cell-based, HEK293, CRE-luciferase reporter, bursicon stimulation. Drosophila bursicon receptor LGR2 (rickets). bursicon-stimulated, 4 h. inhibition, % at 9.99 µM. 0.35% of 380,000 active. AID 720647, 2013;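 active means drop in luminescence signal, shown as inhibition above about 50% in the replicate tests, limit read from the data, passing the limit was not always enough; inconclusive means probably only some replicates passing the limit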;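 further: agonist challenge used bursicon conditioned medium at about half maximal strength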
LMP1 NFkB inh: EBV LMP1-driven NF-kappaB luciferase reporter inhibitors, primary screen, cell-based, luminescence, single point; 0.69% of 350,000 active; inhibition, % at 12.5 µM; LMP1-induced NF-kappaB luciferase reporter cells; in the data active means inhibition above about 41%; inconclusive means no clear call, values can overlap the other calls;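 further: 0% = neutral control wells and 100% = reference inhibitor control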
PAX8 inh HTS: inhibitors of PAX8-driven TPO luciferase reporter, primary screen, RMG-I cells, single concentration; SteadyGlo, 24 h; inhibition, % at 12.6 µM; 1.2% of 360,000 active; AID 652154, 2013;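 active means mean replicate inhibition at least 60% with every replicate also reaching 60%; inconclusive means only one of the two criteria is met; inactive means mean below 60% and not all replicates reaching 60%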;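 further: luciferase light reporting Pax8 driven TPO promoter activity; plate controls were median of neutral control wells for no effect and mitoxantrone controls for full effect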
MITF TRPM1 inh: inhibitors of MITF-dependent TRPM1 promoter reporter, primary screen, cell-based, SK-MEL-5, single point, luciferase | SK-MEL-5 TRPM1 promoter luciferase, 24 h | inhibition, % at 12.5 µM | 0.83% of 330,000 active | AID 488899, 2010;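 active means mean inhibition across replicates of 60% or more, whatever share of single replicates reaches that level; inconclusive means some that reach 60%, reason not given; inactive means mean inhibition across replicates below 60%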
The depositor's hits bear a star; ? = inconclusive; nt = no result shown. Shown are actives, neighbours in structure and some others; about 2.2% of the full set was active somewhere.

SMILES	EWS-Fli block	Shn3 3UTR inh	LGR2 inh	LMP1 NFkB inh	PAX8 inh HTS	MITF TRPM1 inh
c1ccc2c(c1)CCCC2C1=NCCN1 (configuration not stated)	-3	0	nt	79*	11	1
CO[C@H]1CN(C)C(=O)c2ccc(NC(=O)Nc3ccc(Cl)cc3)cc2OC[C@H](C)NC[C@H]1C	14	nt	10	nt	nt	nt
COc1cc(NC(C)CCCN)c2ncccc2c1 (configuration not stated)	8	6	nt	-13	66*	21
COc1ccc(OC(=O)N2C/C(=C/c3ccccc3)C(=O)/C(=C\c3ccccc3)C2)cc1	48	19	?	-24	11	86*
OC[C@@H]1[C@H](c2ccc(-c3ccc(F)cc3)cc2)[C@@H]2CN(CCC(F)(F)F)CCCCN12	nt	nt	-5	nt	93*	nt
CN(C)C1CCN(Cc2cc(COCc3ccccc3)c3cccnc3c2O)C1 (configuration not stated)	nt	88*	nt	29	nt	73*
COCC(=O)N(C)C[C@H]1Oc2cc(C#CC3CCCC3)ccc2S(=O)(=O)N([C@H](C)CO)C[C@H]1C	-1	nt	0	nt	nt	nt
O=C(Nc1cccc2c1CCCC2)c1cc([N+](=O)[O-])ccc1Cl	nt	1	nt	54*	nt	-14
FC(F)Oc1ccc(NC(=S)NNc2ccnc3cc(Cl)ccc23)cc1	13	6	3	9	37	69*
C[C@@H]1CCCCO[C@@H](CN(C)Cc2ccc(C(F)(F)F)cc2)[C@H](C)CN([C@@H](C)CO)C(=O)c2cc(NS(=O)(=O)c3ccc(F)cc3)ccc2O1	71*	nt	-1	nt	105*	nt
COc1ccc(CN(C)C[C@H]2Oc3ccc(NC(=O)C4CCCCC4)cc3CC(=O)N([C@H](C)CO)C[C@@H]2C)cc1	7	nt	nt	nt	nt	nt
Cc1cc(C(=O)NC2CCCc3c2cnn3-c2ccc(C)c(C)c2)n(C)n1 (configuration not stated)	11	88*	9	32	nt	40
c1coc(CNc2nc3ccccc3s2)c1	-21	-14	-82	-15	-121	-26
C[C@@H]1CN([C@H](C)CO)C(=O)c2cccc(NC(=O)Nc3ccc(F)cc3)c2O[C@@H]1CN(C)Cc1ccc(C(=O)Nc2ccccc2N)cc1	nt	nt	2	nt	29	nt
CCC(C)(C)c1ccc(OCCCC[n+]2ccccc2)c(C(C)(C)CC)c1	27	81	19	15	88*	100*
C[C@H](CO)N1C[C@H](C)[C@H](CN(C)C(=O)Cc2cccnc2)Oc2ncc(C#CCc3ccccc3)cc2C1=O	-14	nt	4	nt	nt	nt
Cc1ccc(N=Nc2ccc(O)c3ncccc23)cc1C	-24	54	11	-8	6	39
COc1ccc(-c2ccc3c(c2)O[C@H](CN(C)C)[C@H](C)CN([C@H](C)CO)S3(=O)=O)cc1	-7	nt	9	nt	nt	nt
S=c1[nH]nc(-c2cccnc2)n1/N=C/c1ccccc1	5	0	-19	3	23	-9
Cc1ccc(OCC(=O)NNC(=S)NC(=O)C2CC2)c(C)c1	nt	59	8	7	20	9
COc1ccc(C)cc1NC(=O)CNC(c1ccccc1)c1ccc(C)cc1 (configuration not stated)	55*	32	-8	17	8	26
O=C(CCl)N(c1ccc(Cl)cc1)c1c[nH]c2ccccc12	nt	98*	-39	?	nt	84*
CC1(C)CC(=O)C2=C(C1)OC1=C(C(=O)CC(C)(C)C1)C2c1ccc(O)cc1O	nt	94*	nt	1	nt	101*
CN1CCN(C(=O)CCCN2C(=O)/C(=C/c3ccccc3)SC2=S)CC1	-27	-102	19	-16	8	-8
CC(C)(C)S(=O)N1Cc2cc(C(=O)N[C@@H]3CCN(Cc4ccccc4)C3)nc(-c3cccc(C#CCC4CCCC4)c3)c2[C@H]1CCO (some centres not stated)	16	nt	nt	nt	14	nt
Cc1ccc(C(=O)NC(NCc2ccccc2)C(Cl)(Cl)Cl)cc1 (configuration not stated)	5	9	-1	-1	145*	-2
CC(C)C#Cc1cnc2c(c1)C(=O)N([C@H](C)CO)C[C@@H](C)[C@H](CN(C)Cc1cncnc1)O2	13	nt	-10	nt	4	nt
